Compound activity: PubChem, National Center for Advancing Translational Sciences (NCATS)
Most compounds without a hit are left out; they make up all but 9.9% or so of the library.
IL-1B inflam inh: inhibitors of inflammasome signaling (IL-1 beta secretion) | THP-1 LPS/ATP IL-1B secretion, AlphaLISA, 16 h; stronger effect = lower value | activity change, % at 57.5 µM | 360,000 compounds, 4.7% hits | AID 743279; in the data active means activity change below about -50%; inconclusive means mostly about -30% to -49%
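THP-1 cells pretreated 1 hr with compounds (up to 57.5 uM final), then stimulated with LPS (250 ng/mL final) plus ATP (1.25 mM final); secreted IL-1B measured by AlphaLISA after 16 hr, decreased signal indicating inhibition.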
MCF10A rereplic: DNA re-replication induction in MCF 10a cells. MCF 10A DNA re-replication, Hoechst nuclear intensity, 48 h. Potency, µM (top dose mostly 46.1 µM), usual class: activators. 350,000 compounds, 2.9% hits; further: nearly all actives have a fitted effect of over 50% in size
SW480 rereplic: induces DNA re-replication in SW480 colon adenocarcinoma cells; 340,000 compounds, 1.8% hits; SW480 DNA re-replication, Hoechst DNA content imaging, 48 h; Potency, µM (series often up to 46.1 µM), usual class: activators; further: nearly all actives have a fitted effect of over 55% in size
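250 cells/well; 23 nL cpd via pin tool; 48 hr, 37 C, 5% CO2; Hoechst 40 min; imager read of total nuclear intensity, ex 405/em 500-530 nm.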
KB-3-1 cytotox: kills parental KB-3-1 adenocarcinoma cells; Potency, µM (series often up to 46.1 µM), actives largely listed as cytotoxic; KB-3-1 viability, CellTiter-Glo ATP luminescence, 72 h; 400,000 compounds, 1.4% hits; further: nearly all actives have a fitted effect of over 60% in size
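KB-3-1 parental drug-naive adenocarcinoma cells in DMEM/10% FBS, incubated 72 h at 37 C with pin-transferred compounds across a concentration series. Viability by CellTiter-Glo luminescence; concentration-response curves fitted after normalization.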
KB-V1 MDR tox: kills drug-selected multidrug resistant KB-V1 cells; KB-V1 MDR cells viability, CellTiter-Glo, 72 h; Potency, µM (top dose mostly 46.1 µM), most hits filed as cytotoxic; 400,000 compounds, 3.4% hits; AID 1347076; further: nearly all actives have a fitted effect of over 60% in size
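Potencies derive from concentration-effect curves fitted to normalized luminescence (CellTiter-Glo) of KB-V1 cells treated for 72 h at 37 degrees C in phenol-red-free DMEM containing 10% FBS.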
Of the large screens only hits and unclear results are named; the others gave an inactive call; ! = not active in a repeat. Unless noted, the call rests on the fitted dose curve; in most records, active means well fitted curve in the direction sought with a large enough effect; inconclusive means small, poorly fitted or top-dose-only effect, or another doubt; inactive means no such curve, though single readings can be large; an effect the other way counts as inactive or inconclusive.

CN(Cc1c(F)cccc1Cl)c1ccc(S(=O)(=O)N2CCOCC2)cn1	KB-3-1 cytotox inconclusive, KB-V1 MDR tox 18µM
Cc1cc(C)n(CCC(=O)Nc2ccc3c(c2)OCCO3)n1	none
O=C(c1ccc(Cl)cc1)c1oc2ccccc2c1CS(=O)c1ccc(Cl)cc1 (stereo unspecified)	KB-V1 MDR tox 21µM
Cc1ccc(-c2c(C(=O)N(C)Cc3ccccc3)oc(=O)c3ccccc23)cc1	MCF10A rereplic inconclusive, KB-3-1 cytotox 18.4µM!, KB-V1 MDR tox 4.61µM!
COc1ccc(C(C)NC(=O)c2ccccc2Cl)cc1OC (stereo unspecified)	KB-V1 MDR tox inconclusive
Cc1ccc(-n2c(Cc3ccccc3)n[nH]c2=S)c(C)c1	IL-1B inflam inh -67
C[C@@H]1CC2OC(=O)[C@@]3(C)C(=O)CC[C@@](C)(C23)[C@@]1(O)CCc1ccoc1 (stereo partly specified)	none
Cc1ccc(NC(=S)NCC23C=CC(O2)C2C(=O)N(c4ccc(C)cc4)C(=O)C23)cc1 (stereo unspecified)	MCF10A rereplic inconclusive, SW480 rereplic inconclusive, KB-V1 MDR tox 13µM
COc1ccccc1NC(=O)CC(=O)c1cccc([N+](=O)[O-])c1	none
O=C(COC(=O)CCc1c[nH]c2ccccc12)NC(c1ccccc1)c1ccccc1	none
O=C(C=Cc1ccco1)c1cc(Cl)ccc1O	IL-1B inflam inh -91
Cc1ccc(C(=O)NNC(=O)c2ccc(-n3cncn3)c([N+](=O)[O-])c2)cc1	none
COc1cc(CCC(=O)Nc2ccc(Cl)c(C(F)(F)F)c2)cc(OC)c1OC	KB-V1 MDR tox 16µM
CC(=O)NC(c1ccccc1)c1nc(-c2ccc(Cl)cc2)cs1 (stereo unspecified)	none (no result: MCF10A rereplic, SW480 rereplic)
COc1ccc(CNC(=O)Cn2c(=O)n(CCC(=O)N3CCCCC3)c(=O)c3sccc32)cc1	SW480 rereplic inconclusive
COC(=O)c1[nH]c2c(c1C)C(=O)CC(c1ccc(OC)cc1)C2 (stereo unspecified)	none
CCOC(=O)CC1(CCc2ccccc2)Oc2ccccc2N1S(=O)(=O)c1ccc(C)cc1 (stereo unspecified)	KB-3-1 cytotox 18.4µM, KB-V1 MDR tox inconclusive (no result: MCF10A rereplic, SW480 rereplic)
COc1ccc(C(=O)Nc2ccccc2-c2ccccc2)cc1Cl	IL-1B inflam inh inconclusive
O=c1[nH]c(Cc2ccccc2)nc2scc(-c3ccccc3)c12	MCF10A rereplic inconclusive
Cc1ccccc1-c1cc(C(=O)NCc2ccco2)n(CC2CC(c3cccnc3)=NO2)n1 (stereo unspecified)	MCF10A rereplic inconclusive, KB-3-1 cytotox inconclusive
CC(C)(C)c1cc(/C=N/NC(=O)Cc2nc3ccccc3[nH]2)cc(C(C)(C)C)c1O	MCF10A rereplic inconclusive, SW480 rereplic inconclusive
CCCCCn1c(=N)c(S(=O)(=O)c2ccc(Cl)cc2)cc2c(=O)n3cccc(C)c3nc21	MCF10A rereplic inconclusive, KB-3-1 cytotox inconclusive, KB-V1 MDR tox 8.2µM
CCCCn1c(N)c(N(CC(C)C)C(=O)CSc2nnc(C)n2-c2ccccc2)c(=O)[nH]c1=O	KB-V1 MDR tox inconclusive
Fc1ccc2cnc(-c3ccccc3F)cc2c1	MCF10A rereplic 18.4µM
CCC(C)NC(=O)c1sc2nc3n(c(=O)c2c1C)CCC3 (stereo unspecified)	none (no result: IL-1B inflam inh, MCF10A rereplic, SW480 rereplic)
Fc1cccc(-c2nc(-c3ccncc3)no2)c1	none (no result: IL-1B inflam inh, MCF10A rereplic, SW480 rereplic)
CC(C)Cc1ccc(C(C)C(N)=NCCc2ccccc2)cc1 (stereo unspecified)	IL-1B inflam inh -91.0, MCF10A rereplic inconclusive, SW480 rereplic 6.51µM, KB-3-1 cytotox inconclusive, KB-V1 MDR tox inconclusive
c1ccc2c(c1)nc(N1CCOCC1)c1ccccc12	none
CCCc1nnc(-c2cc(OC)c(OC)c(OC)c2)o1	none
COc1ccccc1C(=O)Nn1c(C)nc2ccccc2c1=O	none
COc1ccc(Br)cc1/C=C/C(=O)c1ccc(NC(C)=O)cc1	IL-1B inflam inh -98.9, MCF10A rereplic 6.51µM, SW480 rereplic 14.6µM, KB-3-1 cytotox 4.11µM, KB-V1 MDR tox inconclusive
N/C(=N\c1nc2c(c(=O)[nH]1)CCC2)Nc1cccc2ccccc12	KB-3-1 cytotox 23µM, KB-V1 MDR tox inconclusive
Cc1cccc(-c2noc(CCCC(=O)N3CCOCC3)n2)c1	KB-V1 MDR tox 20.6µM
CCCC(=O)NC(c1cccs1)c1cc(Cl)c2cccnc2c1O (stereo unspecified)	SW480 rereplic 1.3µM, KB-3-1 cytotox inconclusive
COC(=O)C[C@@H]1CC[C@@H](NS(=O)(=O)c2ccc(OC)cc2)[C@@H](CO)O1	none (no result: MCF10A rereplic, SW480 rereplic)
O=C(c1ccc(CS(=O)Cc2ccc(Cl)cc2)o1)N1CCN(c2ccccc2)CC1 (stereo unspecified)	none
Cc1ccnc(NC(=O)/C=C/c2ccccc2Cl)c1	IL-1B inflam inh -69, SW480 rereplic inconclusive, KB-V1 MDR tox inconclusive
COCOCCn1cc(CN2CCS(=O)(=O)N(Cc3ccc(-c4ccc(Cl)c(Cl)c4)cc3)C(C)C2=O)nn1 (stereo unspecified)	KB-3-1 cytotox 15µM, KB-V1 MDR tox inconclusive (no result: MCF10A rereplic, SW480 rereplic)
O=C(c1cccc(Cl)c1)N1c2ncnn2C2(CCCCC2)[C@@H]2CCCC[C@@H]21	none (no result: IL-1B inflam inh, MCF10A rereplic, SW480 rereplic)
COc1ccc(NC(=O)N(C2CCCCC2)C(C)c2ccco2)c(OC)c1 (stereo unspecified)	MCF10A rereplic inconclusive, KB-V1 MDR tox inconclusive
Cc1ccc(Nc2nc3ccccc3nc2Nc2c(C)n(C)n(-c3ccccc3)c2=O)cc1	MCF10A rereplic 1.8µM, KB-V1 MDR tox inconclusive
Cc1cc(-c2ccccc2)nc(N/N=C/c2ccc(N(C)C)cc2)n1	MCF10A rereplic inconclusive, KB-V1 MDR tox inconclusive
COc1ccc(NC(=O)CN2CCN(Cc3ccccc3)S2(=O)=O)c(OC)c1	none (no result: IL-1B inflam inh, MCF10A rereplic, SW480 rereplic)
COc1cccc(N2CCN(c3nc4ccc(C(=O)c5ccccc5)cc4n4c(C)nnc34)CC2)c1	none (no result: IL-1B inflam inh, MCF10A rereplic, SW480 rereplic)
CCOc1ccccc1NC(=O)c1cc2cc(C)ccc2n1C	KB-3-1 cytotox inconclusive, KB-V1 MDR tox 8.2µM (no result: IL-1B inflam inh, MCF10A rereplic, SW480 rereplic)
NC(=S)N/N=C/c1ncc(C(F)(F)F)cc1Cl	IL-1B inflam inh -103, MCF10A rereplic inconclusive, SW480 rereplic inconclusive
O=[N+]([O-])c1cc(CN2CCN(c3cccc(C(F)(F)F)c3)CC2)c2cccnc2c1O	SW480 rereplic inconclusive, KB-3-1 cytotox 3.66µM, KB-V1 MDR tox inconclusive
O=C(Nc1cccc(Cl)c1)Nc1cc(S(=O)(=O)N2CCCCC2)ccc1Cl	IL-1B inflam inh -88, MCF10A rereplic 6.5µM, SW480 rereplic inconclusive, KB-3-1 cytotox inconclusive, KB-V1 MDR tox inconclusive
CNCc1ccccc1Sc1cccc2ccccc12	IL-1B inflam inh -55.3, MCF10A rereplic inconclusive, SW480 rereplic inconclusive, KB-3-1 cytotox inconclusive, KB-V1 MDR tox 14.6µM
COc1ccc(/C=C2/SC(=S)NC2=O)cc1OCc1ccccc1	MCF10A rereplic inconclusive
CN(Cc1ccccc1)C(=O)C1CCN(S(=O)(=O)Cc2ccccc2)CC1	none (no result: IL-1B inflam inh, MCF10A rereplic, SW480 rereplic)
CC(C)c1ccc(CN(C(=O)C2COc3ccccc3O2)C2CCS(=O)(=O)C2)cc1 (stereo unspecified)	IL-1B inflam inh inconclusive, KB-V1 MDR tox inconclusive
COCCNCc1ccccc1[N+](=O)[O-]	none
